Screening results (PubChem BioAssay)
HCMV inh: inhibitors of human cytomegalovirus | HFF cells, HCMV-luciferase reporter, 72 h; active compounds read low | activity change, negative = inhibition, % at 57.5 µM | 410,000 tested, 4.5% active | AID 1259415; in the data active = activity change below about -60%; inconclusive = no clear call, values can overlap the other calls; inactive = above about -39%
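Cell-based, HFFs, 1000 cells/well, 16 h 37C; cpds in DMSO + HCMV-luc, MOI 1 PFU/cell; 72 h 37C; OneGlo luminescence after 5 min RT; norm. to buffer vs Salinomycin 10uM.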
MARV entry inh: blocks Marburg virus binding to or entry into cells; Marburg virus pseudotyped entry inhibition, cell reporter; 300,000 tested, 1.8% active; Potency, µM (highest dose often 37.8 µM), inactives show at the top dose activity change, negative = inhibition, hits mostly inhibitors; AID 540276; calls by dose curve; tested in HEK293 cells; also: potency is read from the fitted curve at half-maximal effect
LASV entry inh: Lassa virus entry inhibition | Potency, µM (highest dose often 37.9 µM), without a hit: top-dose activity change, negative = inhibition, usual class: inhibitors | Lassa virus pseudotype entry inhibition, cell reporter | AID 540256 | 300,000 tested, 1.2% active; calls by dose curve; tested in HEK293 cells; also: potency is read from the fitted curve at half-maximal effect; nearly all actives have a fitted effect of over 50% in size
Vaccinia Venus: vaccinia inhibition (Venus reporter). Potency, µM (top dose mostly 36.5 µM), for the others: top-dose activity change, negative = inhibition, usual class: inhibitors. Vaccinia virus Venus reporter expression, fluorescence. 330,000 tested, 0.46% active. AID 720580; calls by dose curve; tested in A549 cells; also: potency is read from the fitted curve at half-maximal effect; nearly all actives have a fitted effect of over 30% in size
HCV inh: inhibitors of hepatitis C virus infection | Potency, µM (series often up to 41.8 µM), for the others: top-dose activity change, negative = inhibition, actives largely listed as inhibitors | 340,000 tested, 3.4% active | Huh7.5.1 HCVcc-Cre infection, luciferase reporter, 44 h | AID 651820; active = well fitted inhibition curve with a large enough effect; inconclusive = small, poorly fitted or top-dose-only effect, or another doubt; inactive = no such curve, though single readings can be large or run the other way; also: potency is read from the fitted curve at half-maximal effect
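Cells seeded at 1,000/well and cultured 4 h, then compounds added followed by HCVcc-Cre virus (~0.5 moi). After 44 h further culture, luciferase substrate was added, plates held 15 min at room temperature, and luminescence read for 15 sec.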
VACV mCherry inh: inhibitors of vaccinia virus infection (mCherry reporter signal); Potency, µM (top dose mostly 36.5 µM), for the others: top-dose activity change, negative = inhibition, hits mostly inhibitors; Vaccinia virus mCherry reporter infection, fluorescence; 310,000 tested, 0.63% active; calls by dose curve; tested in A549 cells; also: potency is read from the fitted curve at half-maximal effect; nearly all actives have a fitted effect of over 35% in size
Starred values were filed as active, the others as inactive; i = inactive; ? = inconclusive; nt = no result shown; [ ] = another dose, or the depositor's remark. In the library only some 7.8% were active in any assay of this set; here they are far more common. % is scaled to controls: 0 for no effect and ±100 for the full control effect.

SMILES | HCMV inh | MARV entry inh | LASV entry inh | Vaccinia Venus | HCV inh | VACV mCherry inh
Cc1nc2ccccc2c(=O)n1/N=C/c1ccccn1 | ? | 18% | 26% | -2% | -5% | -11%
O=C(CCCC(=O)N(c1ccc2c(c1)OCCO2)C(C(=O)NC1CCCCC1)c1ccc(Cl)cc1)Nc1ccccn1 (centres undefined) | -69* | ? | ? | -3% | 13% | -5%
O=C(Nc1ccc(F)cc1)Nc1cccc(Br)c1 | -88* | nt | nt | nt | -27% | nt
CCN1CCCC1CNCc1cc2c(OC)c(OC)c(OC)cc2nc1N(C)C (centres undefined) | nt | nt | nt | 11% | nt | -8%
CCC1Nc2ncnc(N3CCOCC3)c2N(Cc2ccc(OC)cc2)C1=O (centres undefined) | -10 | nt | nt | -18% | 8% | i
COc1cc2nc(NCc3ccccc3)n3nc(-c4ccccc4)nc3c2cc1OC | 1 | 3%[46.1 µM] | nt | -7% | nt | i
CC(=O)c1c(C)oc2ccc(N(C(C)=O)S(=O)(=O)c3cccc4cccnc34)cc12 | -79* | ? | ? | ? | ? | ?
COc1ccccc1-c1cc2nc(C)c(CCC(=O)Nc3ccc(Br)c(C)c3)c(C)n2n1 | -12 | ? | -12%[46.1 µM] | -10% | nt | -16%
CCc1nn(CCCC(=O)N2CCN(c3cc(Cl)ccc3C)CC2)c(=O)c2cc3occc3n12 | -29 | 13%[46.1 µM] | -14%[46.1 µM] | -18% | nt | -17%
Cc1cc(NC(=O)CS(=O)CC(=O)Nc2c(C)cccc2C)ccc1-n1cnnn1 (centres undefined) | 14 | ? | 4%[46.1 µM] | -6% | 4% | -25%
CCN(CC)CCCNC(=O)CSc1nc2nc(C)c(Cc3ccccc3C)c(C)n2n1 | -2 | -40%[46.1 µM] | ? | -9% | nt | -9%
CC(C)c1ccc(OCc2cc(=O)n3c4c(sc3n2)CCCC4)cc1 | -7 | -2%[46.1 µM] | 13%[46.1 µM] | -12% | nt | -7%
CCCCOc1ccccc1C(=O)Nc1nonc1-c1ccccc1 | -99* | 1%[46.1 µM] | 3%[46.1 µM] | -19% | nt | i
CN(C)c1ccc(NC(=O)CN2C(=O)c3ccccc3Sc3ccc(C(=O)N4CCCC4)cc32)cc1 | 11 | nt | -8%[46.1 µM] | -15% | nt | -5%
Cc1ccc(OCCCCNC2CCCCC2)c(C)c1 | -37 | 7.3µM* | ? | nt | 13µM* | nt
COc1ccc(CCC(=O)NCCS(=O)(=O)N2CCN(c3ccccc3OC)CC2)cc1 | ? | nt | nt | nt | 14µM* | nt
CCC(=O)Nc1ccccc1C(=O)NC1CCCCC1 | -110* | 3% | -2% | -1% | 6% | i
CCCN(CCC)C(=O)Cn1c(=O)n(CCCCCC(=O)NCc2ccc3c(c2)OCO3)c(=O)c2sccc21 | -16 | 1%[46.1 µM] | -7%[46.1 µM] | -5% | nt | -5%
Cc1nnc(NC(=O)CCS(=O)(=O)c2ccccc2)s1 | 120 | -22%[46.1 µM] | ? | -21% | -23% | ?
Cc1ccc(OCc2nc3ccccc3n2Cc2ccccc2Cl)cc1 | -33 | ? | -18%[46.1 µM] | -15% | nt | -8%
CCc1ccc(/C=N/NC(=O)c2cc(-c3ccccc3OC)nc3ccccc23)s1 | 44 | ? | ? | -8% | -22% | -17%
Cc1c(CCOC(=O)CC23CC4CC(CC(C4)C2)C3)sc[n+]1Cc1ccccc1 | ? | 13% | -17% | nt | -8% | nt
CC[C@H]1Nc2ccc(NC(=O)OC(C)(C)C)cc2[C@@H](NC(=O)OCc2ccccc2)[C@@H]1C | 31 | nt | nt | nt | nt | nt
Cc1cc(O)c(C(=O)/C=C/c2ccc(C(C)C)cc2)c(=O)o1 | 34 | nt | nt | nt | -5% | nt
Cc1cc(C)nc(SCc2ccc(C(=O)N/N=C/c3ccc(C(=O)O)cc3)cc2)n1 | 16 | 8%[46.1 µM] | 9% | -15% | -7% | -9%
SMILES | HCMV inh | MARV entry inh | LASV entry inh | Vaccinia Venus | HCV inh | VACV mCherry inh
Cc1cc(C(=O)CSc2nnc3ccccn23)c(C)n1-c1ccccc1 | -72* | 0.32µM* | 0.89µM* | -9% | 16% | -22%
CCOc1ccc(CC(=O)NCCS(=O)(=O)N2CCN(c3ccc(OC)cc3)CC2)cc1 | -14 | nt | -16%[46.1 µM] | -11% | nt | -12%
C#CCOCCOCCOCCNc1nc(N2CCN(C(=O)CCCCCCCCCCNC(=O)[C@H]([C@@H](C)CC)n3cc(CCCCCN)nn3)CC2)nc(N2CCN(C(=O)CCCCCCCCCCNC(=O)[C@H](CCCCN)n3cc(CCCC(=O)O)nn3)CC2)n1 | nt | nt | nt | ? | 11µM* | ?
COc1ccccc1CNC(=O)C1CCCN(C(=O)c2cnn(-c3ccc(F)cc3)c2-n2cccc2)C1 (centres undefined) | 12 | nt | -22%[46.1 µM] | -4% | nt | -9%
Cc1ccc(C(=O)Nc2ccccc2SCC2CSc3nc4ccccc4c(=O)n32)cc1 (centres undefined) | -85* | 3.2µM* | 7.1µM* | -11% | -9% | nt
O=C(c1ccc2c(c1)N(Cc1ccc(F)cc1)C(=O)c1ccccc1S2(=O)=O)N1CCC(Cc2ccccc2)CC1 | -64* | ? | ? | -10% | nt | -20%
Cc1ccc(N(CC(=O)NC2CCCC2)C(=O)c2nsc(Cl)c2Cl)cc1 | -75* | -12%[46.1 µM] | 4%[46.1 µM] | 2% | -12% | i
C(=N\n1c2ccccc2c2ccccc21)/c1ccccc1 | 19 | 12% | -4% | -7% | ? | i
CC1(C(=O)NC2CCCCC2)CCC(=O)N1Cc1cccnc1 (centres undefined) | -82* | nt | nt | -12% | 9% | i
Cc1cc(C)cc(N(C(=O)c2nsc(Cl)c2Cl)C(C(=O)NC2CCCC2)c2ccc(O)cc2)c1 (centres undefined) | -71* | ? | ? | ? | ? | ?
COc1ccc2[nH]c3c(C)c4ccncc4c(C)c3c2c1 | -77* | nt | nt | 10µM* | 2.2µM* | 7.1µM*
CCCn1nc(NC(=O)COC)c2cc3cccc(C)c3nc21 | -13 | nt | nt | -23% | 11µM* | -16%
O=C(NCCc1ccccc1)c1ccc2nc(-c3ccco3)c(-c3ccco3)nc2c1 | nt | ? | ? | nt | 11µM* | nt
O=[N+]([O-])c1ccc(-c2csc(NN=C3CCCC3)n2)cc1 | ? | ? | 14%[46.1 µM] | -5% | 8.9µM* | -19%
CCCn1cc(C(=O)OCC)c(=O)c2cc(F)c(F)cc21 | 18 | ? | 10% | -23% | -8% | -3%
Cc1ccc[n+](-c2nc([O-])sc2C=O)c1 | -22 | -11%[46.1 µM] | -3% | 4% | -6% | 10%
O=c1c2oc3ccccc3c2n(Cc2ccccc2F)c(=O)n1Cc1ccccc1 | -12 | nt | 29%[46.1 µM] | -19% | nt | -15%
COc1ccc(-c2csc(N(CCCN3CCOCC3)C(=O)c3ccco3)n2)cc1 | 24 | ? | ? | nt | 10µM* | nt
Cc1cc(Br)cnc1NC(=S)Nc1ccc(F)cc1F | -25 | ? | 4%[46.1 µM] | -5% | 10µM* | -17%
O=C(O)c1c2c(nc3ccccc13)CCCC2 | nt | nt | nt | -11% | nt | 17%
CCc1nc2c(oc3ccccc32)c(=O)[nH]1 | 45 | ? | 24% | -11% | 8% | nt
COc1ccc(/C(C)=N/NC2=NCCN2)cc1Cl | 59 | ? | -12%[46.1 µM] | -23% | -20% | -22%
O=C(Nc1ccc2nc(-c3cccs3)[nH]c2c1)c1cccs1 | ? | -8%[46.1 µM] | 18% | 7% | 13µM* | -6%
